# Compound activity as filed in PubChem.
# This is a sample that favours compounds with a hit; in the whole collection about 1.3% have one here.
# S1P2 ag: activates the human S1P2 receptor; S1P2-expressing cell line, agonist reporter read-out; O95136; 0.46% of 97,000 active; AID 729; activation, % at 4.5 µM; in the data active = activation above about 16%;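 also: 0% = vehicle low control and 100% = maximal reference agonist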
# S1P2 antag: S1P2 (human) receptor antagonism; cell-based S1P2 antagonist assay, inhibition at 5 uM; inhibition, % at 5 µM; 0.21% of 97,000 active; AID 736; in the data active = inhibition above about 45%;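 also: CRE beta-lactamase reporter cells expressing human S1P2 stimulated with S1P; 0% = agonist at EC80 alone and 100% = agonist plus reference antagonist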
# GALR2 agonist: activates the human galanin receptor 2. GALR2-expressing cells, agonist activation read-out. O43603. 0.48% of 140,000 active. AID 803. activation, % (no concentration beside the values); in the data active = activation above about 5%, passing the limit was not always enough;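 also: 0% = vehicle buffer wells and 100% = reference agonist at full effect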
# LYP inh 2: blocks human PTPN22 phosphatase activity. recombinant LYP catalytic domain, DiFMUP fluorescence. inhibition, % at 2 µM. 0.21% of 96,000 active;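 active = inhibition at 2 µM at or above a set limit, the screen mean plus 3 SD, cut at about 24% in these data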;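 also: 0% = DMSO with enzyme and 100% = enzyme fully blocked by orthovanadate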
# Target sequence (Q9Y2R2 whole entry, looked up, the tested form may be a part): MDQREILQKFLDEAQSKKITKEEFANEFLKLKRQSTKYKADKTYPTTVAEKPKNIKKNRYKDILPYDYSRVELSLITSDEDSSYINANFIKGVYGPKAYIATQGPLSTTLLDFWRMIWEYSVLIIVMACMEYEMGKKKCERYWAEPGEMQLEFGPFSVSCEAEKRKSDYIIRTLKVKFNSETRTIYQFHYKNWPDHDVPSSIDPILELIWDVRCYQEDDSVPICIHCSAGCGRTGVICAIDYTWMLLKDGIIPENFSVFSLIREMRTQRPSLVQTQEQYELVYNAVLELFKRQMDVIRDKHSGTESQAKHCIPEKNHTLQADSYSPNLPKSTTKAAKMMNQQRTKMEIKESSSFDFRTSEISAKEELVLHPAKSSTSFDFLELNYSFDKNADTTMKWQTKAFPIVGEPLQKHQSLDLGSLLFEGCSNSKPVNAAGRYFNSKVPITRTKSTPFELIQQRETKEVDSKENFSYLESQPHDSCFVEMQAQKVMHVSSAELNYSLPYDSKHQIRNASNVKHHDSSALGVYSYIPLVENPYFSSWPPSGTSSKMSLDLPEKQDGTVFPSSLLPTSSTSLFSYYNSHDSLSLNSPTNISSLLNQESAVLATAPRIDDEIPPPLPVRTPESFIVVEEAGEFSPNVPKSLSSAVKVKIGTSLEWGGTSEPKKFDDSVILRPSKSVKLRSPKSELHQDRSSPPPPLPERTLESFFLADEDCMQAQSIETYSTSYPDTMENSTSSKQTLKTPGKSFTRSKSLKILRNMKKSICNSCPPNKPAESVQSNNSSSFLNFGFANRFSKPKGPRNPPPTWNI
# LYP act: increases human PTPN22 phosphatase activity | Q9Y2R2 | recombinant LYP, DiFMUP fluorescence; 0 = plate median, 100 = signal doubled | activation, % at 2 µM | 0.11% of 96,000 active | AID 697;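 active = activation at 2 µM above a set limit, the mean plus 5 SD, cut at about 37% in these data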
# GALR2 blocker: antagonists of human galanin receptor 2 (GALR2); 0.39% of 140,000 active; GALR2-expressing cells, antagonist mode; inhibition, % at 4 µM; AID 828; in the data active = inhibition above about 27%;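 also: cells stimulated with galanin 1-16 at roughly its EC80; 0% = agonist challenge control and 100% = basal control without agonist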
# Active calls of the source: *; nt = no result given.
SMILES,S1P2 ag,S1P2 antag,GALR2 agonist,LYP inh 2,LYP act,GALR2 blocker
CN(C)c1ccc(NC(=O)c2cccc(N3C(=O)C4C5C=CC(C5)C4C3=O)c2)cc1 (stereo not given),-4,-2,-3,-6,3,47*
COc1ccc(Cc2nc(C(=O)NCc3ccccc3OC)cs2)cc1,-4,1,-1,8,-6,3
Cc1ccccc1Nc1nc2ccccc2s1,nt,nt,-1,nt,nt,9
COCCCNC(=O)c1cc2c(=O)n3cc(C)ccc3nc2nc1NCC1CCCO1 (stereo not given),nt,nt,1,nt,nt,-10
CCOC(=O)c1c(C)oc2ccc(OC(=O)c3cccs3)cc12,nt,nt,-1,nt,nt,0
COC(=O)C1CCCN1S(=O)(=O)c1ccc2ccccc2c1 (stereo not given),-5,9,-1,-12,11,-5
Cc1ccc(Nc2cc(C)nn2-c2nc(C)cc(=O)[nH]2)cc1,-7,15,-3,26*,-27,-6
CCN(CC)c1ccc(NC(=O)Nc2ccccc2C(F)(F)F)cc1,62*,-6,-3,7,-4,10
NC(=O)c1cccn1Cc1cccc(Cl)c1,-3,-4,-3,-5,4,3
COc1cccc(/C=N/NC(=O)c2ccc(-c3ccccc3)cc2)c1O,-1,0,-2,28*,-27,11
Cc1ccc(CNC(=O)c2cc3c(=O)n4ccccc4nc3n(CC3CCCO3)c2=N)cc1 (stereo not given),nt,nt,8.3*,nt,nt,-12
Cc1ccc(Cn2nc(C)c3cc(C(=O)OCC(N)=O)sc32)cc1,-2,-9,-1,-1,2,3
OCCSc1nc2ccccc2n1CCOc1ccccc1,-5,-10,-1,4,-1,-13
C=CCSc1cc(C)nc2c(-c3ccc(Cl)cc3)c(C)nn12,23*,-35,0,-6,7,-9
CCOc1ccc(C/C(N)=N/n2cnnc2)cc1,-4,-6,-2,-3,-1,-6
O=C(CSc1nncn1-c1ccccc1)NCc1cccs1,-3,-2,12*,-9,13,-11
COc1ccc(CCNC(=O)COc2ccc(S(=O)(=O)NC3CCCCC3)cc2Cl)cc1,-8,-193,-2,-31,34,-2
Cc1cccc(N2CCN(c3cc(C)nc4nnnn34)CC2C)c1 (stereo not given),nt,nt,5.4*,nt,nt,7
O=C(Cn1cnc2ccccc21)Nc1ccc(C(=O)O)cc1,-1,9,-1,33*,-35,4
c1ccc(N2N=C(c3cccs3)CC2c2ccco2)cc1 (stereo not given),47*,-49,57*,0,3,0
Cc1ccc(CCNC(=O)c2ccc(CS(=O)(=O)Cc3ccccc3F)o2)cc1,-5,15,0,10,-9,-14
Brc1ccc2nc(CSc3ncn[nH]3)cn2c1,-3,-1,-2,83*,-84,2
N#Cc1nc(-c2ccc(OCc3ccc(Cl)cc3)cc2)oc1NCCCn1ccnc1,-4,14,-2,26*,-27,4
CCOCCCn1c(=NC(=O)c2cccnc2)c(C(=O)OCC)cc2c(=O)n3ccccc3nc21,10,-28,6.0*,-6,3,-10
Nc1ccc(C(=O)OCC(=O)Nc2cc([N+](=O)[O-])ccc2F)cc1,nt,nt,-1,nt,nt,6
SMILES,S1P2 ag,S1P2 antag,GALR2 agonist,LYP inh 2,LYP act,GALR2 blocker
Cc1noc2ncnc(Sc3ccccc3Cl)c12,-8,55*,-2,-3,2,10
CCOC(=O)c1ccc(NC(=S)NNC(=O)C2(C)CC2(Cl)Cl)cc1 (stereo not given),-5,9,-2,nt,nt,12
O=C(CSc1nnc2scc(-c3ccccc3)n12)Nc1nsc(-c2ccc(Cl)cc2)n1,-5,14,0,26*,-24,2
COCCCn1c(SCc2nc3ccccc3c(=O)[nH]2)nc2ccccc2c1=O,23*,-32,1,-3,5,-2
COCCCn1c(=N)c(C(=O)NC2CCCCC2)cc2c(=O)n3ccccc3nc21,32*,-56,16*,3,-3,-26
COc1ccc(/C=N/NC(=O)c2ccc(COc3ccccc3Cl)o2)cc1,-9,-11,0,4,0,1
COc1ccc(N2CCN(c3ncnc4c3[nH]c3ccccc34)CC2)cc1,-3,63*,0,-6,3,15
COc1ccc2cc(/C=N/NC(=O)CN(c3ccccc3)S(=O)(=O)c3ccccc3)c(Cl)nc2c1,nt,nt,6.5*,nt,nt,-2
CC(C)(C)c1cc(NCCCn2ccnc2)n2ncc(-c3ccc(Cl)cc3)c2n1,-10,20,0,38*,-36,-4
COc1ccc(/C=C/C(=O)Nc2ccc(OC)nc2)cc1,nt,nt,-1,nt,nt,8
CC(=O)n1cc(Nc2ccccc2C(=O)O)c2ccccc21,-2,9,-3,2,-3,11
CS(=O)(=O)c1nc(-c2ccc(Br)cc2)cc(-c2ccccc2)c1C#N,19*,2,-3,3,-1,0
CCOc1ncccc1C(=O)OCC(=O)Nc1cc(C)ccc1C,21*,-1,-3,0,-3,7
CCOc1ccc(OCC)c(S(=O)(=O)NNC(=O)c2c(C)nc3ccccn23)c1,nt,nt,1,nt,nt,3
CCN1C(=O)C2(C(C#N)=C(N)Oc3n[nH]c(-c4ccc(Cl)cc4)c32)c2ccccc21 (stereo not given),-2,-5,0,-1,4,1
CCC(C)n1c(C)nc2c(c1=O)c1nc3ccccc3nc1n2CCC1=CCCCC1 (stereo not given),-2,8,-2,25*,-22,-12
Cc1ccc(Cc2cnc(NC(=O)c3ccco3)s2)cc1,-2,-1,-2,6,-5,-4
Cc1nn(-c2ccc(F)cc2)c2sc(C(=O)N3CCCCCC3)cc12,30*,-26,1,6,-3,-21
O=C(/C=C/c1cn(CC(O)CN2CCCCCC2)c2ccccc12)c1cccs1 (stereo not given),nt,nt,2,nt,nt,20
COc1cc2c(cc1OC)C(c1cc3ccccc3oc1=O)=NC(C)(C)C2,33*,-58,0,11,-12,13
CCN(CC)c1c2c(c(C#N)c3nc4ccccc4n13)CCC2,20*,-36,1,-10,10,4
O=C(Nc1ccc(N2CCOCC2)cc1)Nc1ccc2nc(-c3ccco3)c(-c3ccco3)nc2c1,0,-8,0,-15,14,32*
CC(=O)Oc1ccc(-c2cccc(C(=O)NCCCO)c2)cc1,nt,nt,-1,nt,nt,-2
Cc1cc(NCCOCCO)n2ncc(-c3ccc(Cl)cc3)c2n1,18*,-42,-1,-2,-5,-7
Cc1ccc(-c2nc(N/N=C/c3ccccc3[N+](=O)[O-])c3ccccc3n2)cc1,-3,9,-2,8,-3,-4
COC(=O)C(O)(CC(=O)Nc1ccccc1OC)C(F)(F)F (stereo not given),-3,9,-2,-5,4,1
O=C(CNS(=O)(=O)c1ccccc1)Nc1ccc(C(F)(F)F)cc1,-5,8,-2,7,-4,2
Cc1ccc(NC(=O)CN(C)C(=O)COc2c(Cl)cc(Cl)c3ccc(C)nc23)cc1,nt,nt,-1,nt,nt,2
